Reference: PubChem BioAssay (NCI)
The panel holds about 79,000 compounds, 15% with a hit somewhere; the sample as a whole holds those more often. Active and inactive are the calls of the source. Cut-off read from the data, not from the text of the source: active = growth inhibition above about 70%; inactive = the rest.

assay: NCI Yeast Anticancer Drug Screen. Data for the rad50 strain (AID 155);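 note: 0% = growth of vehicle-only cultures of the same strain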; conditions: S. cerevisiae rad50 strain growth inhibition; at 50.0 µM; stronger effect = higher value
Method in brief: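 Readout: growth inhibition relative to vehicle-treated cultures. Compound exposure was carried out in a genetically defined yeast strain deficient in DNA damage repair.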

| Structure (SMILES) | growth inhibition |
| --- | --- |
| O=C1C(Cl)=C(N2C(=O)CCC2=O)C(=O)c2ccccc21 | 87.6% (active) |
| C/C(=N\NC(=S)N1CCCC1)c1nc2ncccc2[nH]1 | 85.9% (active) |
| Clc1ccc(CN2COc3c(cc(Cl)c4cccnc34)C2)cc1Cl | 95.4% (active) |
| Cc1cc(C)c2c(c1)sc1nncn12 | 97.9% (active) |
| O=[N+]([O-])C1=Cc2ccccc2S(=O)(=O)CC1 | 92.9% (active) |
| O=C1CNCCCN2CCN(CCCNCC(=O)Nc3ccc(cc3)S(=O)(=O)c3ccc(cc3)NC(=O)CNCCCN3CCN(CCCNCC(=O)Nc4ccc(cc4)S(=O)(=O)c4ccc(cc4)N1)CC3)CC2 | 98.8% (active) |
| O=C(Nc1ccccc1-c1nn(CN2CCNCC2)c(=S)n(CN2CCNCC2)c1=O)C(F)(F)F | 7.5% (inactive) |
| O=[N+]([O-])c1ccc(/C(=C\c2ccccc2)Cn2ccnc2)cc1 | 71.5% (active) |
| Cc1ccc(S(=O)(=O)NNC2Oc3cc4c(cc3C(c3ccccc3O)C2C)OCO4)cc1 (stereo not given) | 97.4% (active) |
| CC1CCC(NCCOC(=O)c2ccc([N+](=O)[O-])cc2)CC1 (stereo not given) | 70.8% (active) |
| Oc1cc(F)ccc1-c1ccc(F)cc1 | 72.5% (active) |
| CN(C)C(=O)/N=c1\ss/c(=N\C(=S)N(C)C)n1-c1ccccc1 | 68.2% (inactive) |
| Cn1c(=O)cc[nH]c1=O | 4.85% (inactive) |
| CCOc1c(N=Nc2ccccc2OC)c(-c2ccccc2)nn1C(N)=S | 67% (inactive) |
| CS(C)=O.[Cl-].[Cl-].[NH-]CC(O)CN(Cc1ccccc1)CC(O)CN.[Pt] (stereo not given) | 31.9% (inactive) |
| Clc1ccc(C2=CCN3CC=C(c4ccc(Cl)cc4)C23)cc1 | 99.8% (active) |
| CCOC(=O)C(Cc1cn(S(=O)(=O)c2ccccc2)c2ccccc12)(NC(C)=O)C(=O)OCC | 61.8% (inactive) |
| BrCC1(CBr)COC1 | 3.85% (inactive) |
| O=C1CC(O)C=C1Nc1ccc(Cl)cc1 (stereo not given) | 98.8% (active) |
| COc1cc(NCCCCCNC(C)C)c2ncc(C)c(C)c2c1 | 75.7% (active) |

| Structure (SMILES) | growth inhibition |
| --- | --- |
| Cc1ccc(C(c2ccc(N(C)C)cc2)c2ccc(N(C)C)cc2)cc1 | 94.5% (active) |
| COc1ccc(OC)c2c1C=C[C@H](C1(C)SCCS1)C2C(C)=O (stereo not given in full) | 74% (active) |
| CCOC(=O)c1cc2c(nc1NCc1ccc(OC)c(OC)c1)/C(=C/c1ccccc1)CCCC2 | 90.2% (active) |
| N#Cc1ccccc1[N+](=O)[O-] | 67.5% (inactive) |
| O=C1c2cccc3cc4ccccc4c(c23)C(=O)N1CCCNCCNCCCN1C(=O)c2cccc3cc4ccccc4c(c23)C1=O | 90.1% (active) |
| CC(=O)Oc1ccc(N=[N+]([O-])c2ccc(OC(C)=O)cc2)cc1 | 1.95% (inactive) |
| CCOCCNc1ncnc2c1cnn2C | -1.1% (inactive) |
| O=Cc1ccc(-c2nccc3c2[nH]c2ccccc23)o1 | 78.2% (active) |
| O=c1oc2ccccc2c(O)c1C1=N/C(=N/N=C/c2ccc(Cl)cc2)SC1 | 64.2% (inactive) |
| Cc1ccccc1Oc1ccccc1N | 79.2% (active) |
| CCCCCCC(=O)Nc1ccc(OC(=O)CCCCCC)c(=O)cc1 | 98.8% (active) |
| CC(=O)C(C(C)=O)C1C=CC=CC=C1 | 97% (active) |
| CC(=O)Nc1ccc(N=C2c3ccccc3-c3ccc(NC(C)=O)cc32)cc1 | 98.4% (active) |
| C/C=C1\CC(C)(CC)C(C#N)(C#N)C(N)=C1C#N (stereo not given) | -5.9% (inactive) |
| Cc1cc(Cc2ccc(Cl)cc2)ccc1O | 56.4% (inactive) |
| O=C1C=CC(=O)N1c1ccc(-c2nc3ccccc3o2)cc1 | 86.2% (active) |
| CCN(CC)CC(O)c1ccnc2c(O)cccc12 (stereo not given) | 80.2% (active) |
| Nc1ccc(O)c2c1C(=O)c1ccccc1C2O (stereo not given) | 94.8% (active) |
| CC(=O)OC1CCC2(C)C(CCC3C4=CCC(C5COC(=O)C5)C4(C)CCC32)C1 (stereo not given) | 77.2% (active) |
| CCN(CC)CCOc1ccc(NC(=S)Nc2ccc(OCC(C)C)cc2)cc1 | 66.1% (inactive) |
